Test results from PubChem BioAssay (Tox21).
Several values for one entry are separate records, joined by “and”; a condition that tells them apart may be missing. Identical values can stand only once. Inconclusive results are not listed. Some compounds were tested as several samples or in several runs, with calls that do not always agree. Activity calls are given as the source filed them. Calls come from the whole dose curve; as a rule, active = well fitted curve in the direction sought with a large enough effect in the repeat runs; inconclusive = weak or mixed curves; inactive = no such curve, though single readings can be large; an effect the other way counts as inactive or inconclusive.

Columns and labels:
[1] = A CellTox Green Cytotoxicity Assay to monitor cytotoxicity in HEK293 cells - 40 hour (AID 1224871); note: nearly all actives have a fitted effect of over 45% in size; note: potency is the fitted concentration of half-maximal effect
Summary of the method: (§1)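 HEK293 cells, 600/well, were preincubated 5 hours and then exposed to compounds at 37 C for up to 40 hours. A cell-impermeant cyanine dye staining dead-cell DNA was read by fluorescence at 0, 8, 16, 24, 32 and 40 h time points.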

[2] = qHTS RealTime-Glo MT Cell Viability Assay in HEK293 cells - 16 hour (AID 1224872); note: nearly all actives have a fitted effect of over 50% in size; note: potency is the fitted concentration of half-maximal effect
Summary of the method: (§2)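 Tox21 10K qHTS, HEK293, 600 cells/well, RealTime-Glo reagent co-dispensed with cells; 5 h preincubation, compound by pintool, 37 C, luminescence at 0–40 h.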

[3] = qHTS RealTime-Glo MT Cell Viability Assay in HepG2 cells - 8 hour (AID 1224873); note: nearly all actives have a fitted effect of over 55% in size; note: potency is the fitted concentration of half-maximal effect
Summary of the method: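 HepG2 cells mixed with RealTime-Glo MT reagents (NanoLuc plus cell-permeant prosubstrate) were seeded at 600 cells/well, incubated 5 h at 37 C/5% CO2, then pinned with compounds in DMSO; nonlytic luminescence tracked viability during 40 h treatment.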

[4] = qHTS RealTime-Glo MT Cell Viability Assay in HEK293 cells - 40 hour (AID 1224874); conditions: RealTime-Glo luminescence; max response: stronger effect = lower value; note: nearly all actives have a fitted effect of over 50% in size; note: potency is the fitted concentration of half-maximal effect
Summary of the method: (§3)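 600 cells/well were plated with the nonlytic NanoLuc/prosubstrate reagent, pre-incubated 5 h, then given 23 nL of compound in DMSO. Incubation at 37 C for 40 h, with luminescence from viable-cell-reduced substrate read repeatedly from 0 h.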

[5] = A CellTox Green Cytotoxicity Assay to monitor cytotoxicity in HEK293 cells - 24 hour (AID 1224875); note: nearly all actives have a fitted effect of over 45% in size; note: potency is the fitted concentration of half-maximal effect
Summary of the method: as §1

[6] = A CellTox Green Cytotoxicity Assay to monitor cytotoxicity in HepG2 cells - 16 hour (AID 1224876); note: nearly all actives have a fitted effect of over 45% in size; note: potency is the fitted concentration of half-maximal effect
Summary of the method: (§4)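 HepG2 cells, 600/well, preincubated 5 h with CellTox Green dye, then exposed to Tox21 compounds in DMSO at 37 C for up to 40 h. Dead-cell DNA fluorescence read at the indicated time point.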

[7] = qHTS RealTime-Glo MT Cell Viability Assay in HepG2 cells - 32 hour (AID 1224877); note: nearly all actives have a fitted effect of over 55% in size; note: potency is the fitted concentration of half-maximal effect
Summary of the method: (§5)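 Cells + NanoLuc/prosubstrate dispensed (600 cells/well) → 5 h at 37 C/5% CO2 → compounds in DMSO transferred → 40 h incubation at 37 C, luminescence read at 0, 8, 16, 24, 32, 40 h.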

[8] = A CellTox Green Cytotoxicity Assay to monitor cytotoxicity in HepG2 cells - 24 hour (AID 1224878); note: nearly all actives have a fitted effect of over 45% in size; note: potency is the fitted concentration of half-maximal effect
Summary of the method: as §4

[9] = A CellTox Green Cytotoxicity Assay to monitor cytotoxicity in HepG2 cells - 40 hour (AID 1224879); note: nearly all actives have a fitted effect of over 40% in size; note: potency is the fitted concentration of half-maximal effect
Summary of the method: as §4

[10] = qHTS RealTime-Glo MT Cell Viability Assay in HEK293 cells - 0 hour (AID 1224880)
Summary of the method: as §3

[11] = A CellTox Green Cytotoxicity Assay to monitor cytotoxicity in HEK293 cells - 32 hour (AID 1224881); note: nearly all actives have a fitted effect of over 40% in size; note: potency is the fitted concentration of half-maximal effect
Summary of the method: as §1

[12] = A CellTox Green Cytotoxicity Assay to monitor cytotoxicity in HepG2 cells - 0 hour (AID 1224882); note: nearly all actives have a fitted effect of over 35% in size
Summary of the method: as §4

[13] = A CellTox Green Cytotoxicity Assay to monitor cytotoxicity in HepG2 cells - 32 hour (AID 1224883); note: nearly all actives have a fitted effect of over 50% in size; note: potency is the fitted concentration of half-maximal effect
Summary of the method: as §4

[14] = A CellTox Green Cytotoxicity Assay to monitor cytotoxicity in HEK293 cells - 8 hour (AID 1224884); note: nearly all actives have a fitted effect of over 35% in size; note: potency is the fitted concentration of half-maximal effect
Summary of the method: as §1

[15] = qHTS RealTime-Glo MT Cell Viability Assay in HepG2 cells - 16 hour (AID 1224885); note: nearly all actives have a fitted effect of over 50% in size; note: potency is the fitted concentration of half-maximal effect
Summary of the method: as §5

[16] = qHTS RealTime-Glo MT Cell Viability Assay in HEK293 cells - 24 hour (AID 1224886); note: nearly all actives have a fitted effect of over 50% in size; note: potency is the fitted concentration of half-maximal effect
Summary of the method: as §2

[17] = qHTS RealTime-Glo MT Cell Viability Assay in HEK293 cells - 8 hour (AID 1224887); note: nearly all actives have a fitted effect of over 50% in size; note: potency is the fitted concentration of half-maximal effect
Summary of the method: as §3

[18] = A CellTox Green Cytotoxicity Assay to monitor cytotoxicity in HEK293 cells - 16 hour (AID 1224888); note: nearly all actives have a fitted effect of over 35% in size; note: potency is the fitted concentration of half-maximal effect
Summary of the method: as §1

[19] = qHTS RealTime-Glo MT Cell Viability Assay in HepG2 cells - 0 hour (AID 1224889); note: nearly all actives have a fitted effect of over 50% in size
Summary of the method: as §5

[20] = A CellTox Green Cytotoxicity Assay to monitor cytotoxicity in HepG2 cells - 8 hour (AID 1224890); note: nearly all actives have a fitted effect of over 45% in size
Summary of the method: as §4
% is set by controls: 0 for no effect and ±100 for the full control effect.

Cc1ccn2nc(S(=O)(=O)Nc3c(F)cccc3F)nc2n1
inactive: Potency [1] | Potency [2] | Potency [3] | max response [4] 12.5% | Potency [5] | Potency [6] | Potency [7] | Potency [8] | Potency [9] | Potency [10] | Potency [11] | Potency [12] | Potency [13] | Potency [14] | Potency [15] | Potency [16] | Potency [17] | Potency [18] | Potency [19] | Potency [20]

CC1CN1 (stereo not given)
inactive: Potency [1] | Potency [2] | Potency [3] | max response [4] 6.11% | Potency [5] | Potency [6] | Potency [7] | Potency [8] | Potency [9] | Potency [10] | Potency [11] | Potency [12] | Potency [13] | Potency [14] | Potency [15] | Potency [16] | Potency [17] | Potency [18] | Potency [19] | Potency [20]

CCCCn1cc[n+](C)c1 (tested in a mixture with another compound)
inactive: Potency [1] | Potency [2] | Potency [3] | max response [4] 0.0469% | Potency [5] | Potency [6] | Potency [7] | Potency [8] | Potency [9] | Potency [10] | Potency [11] | Potency [12] | Potency [13] | Potency [14] | Potency [15] | Potency [16] | Potency [17] | Potency [18] | Potency [19] | Potency [20]

CN1C2CCC(C)(C)C1CC(OC(=O)C(O)(c1cccs1)c1cccs1)C2 (stereo not given)
inactive: Potency [1] | Potency [2] | Potency [3] | max response [4] -25.3% | Potency [5] | Potency [6] | Potency [7] | Potency [8] | Potency [9] | Potency [10] | Potency [11] | Potency [12] | Potency [13] | Potency [14] | Potency [15] | Potency [16] | Potency [17] | Potency [18] | Potency [19] | Potency [20]

Cc1cc2c3c(c1)C(c1ccccc1)=N[C@@H](NC(=O)c1ccncc1)C(=O)N3CC2
inactive: Potency [1] | Potency [2] | Potency [3] | max response [4] -16.5% | Potency [5] | Potency [6] | Potency [7] | Potency [8] | Potency [9] | Potency [10] | Potency [11] | Potency [12] | Potency [13] | Potency [14] | Potency [15] | Potency [16] | Potency [17] | Potency [18] | Potency [20]

CN(C)C(=S)SSC(=S)N(C)C
inactive: Potency [10] | Potency [12] | Potency [19]
49 µM (active) and inactive: Potency [14]
active: Potency [1] 216 nM and 195 nM and 239 nM | Potency [2] 384 nM and 692 nM | Potency [3] 48.3 µM and 24.5 µM and 3.01 µM | Potency [4] 216 nM and 219 nM and 9.52 µM | Potency [5] 27.2 µM and 27.5 µM | Potency [6] 21.9 µM | Potency [7] 54.2 µM and 245 nM and 169 nM | Potency [8] 436 nM and 21.3 µM | Potency [9] 216 nM and 275 nM and 134 nM | Potency [11] 4.83 µM and 1.23 µM and 213 nM | Potency [13] 309 nM and 134 nM | Potency [15] 48.3 µM and 1.74 µM and 2.68 µM | Potency [16] 272 nM and 195 nM and 21.3 µM | Potency [17] 43 µM and 27.5 µM | Potency [18] 43 µM and 38.9 µM

CCOP(=S)(OCC)Oc1cc(C)nc(N(CC)CC)n1
inactive: Potency [1] | Potency [2] | Potency [3] | max response [4] 2.8% | Potency [5] | Potency [6] | Potency [7] | Potency [8] | Potency [9] | Potency [10] | Potency [11] | Potency [12] | Potency [13] | Potency [14] | Potency [15] | Potency [16] | Potency [17] | Potency [18] | Potency [19] | Potency [20]

CC1CCCC1
inactive: Potency [1] | Potency [2] | Potency [3] | max response [4] -28.5% | Potency [5] | Potency [6] | Potency [7] | Potency [8] | Potency [9] | Potency [10] | Potency [11] | Potency [12] | Potency [13] | Potency [14] | Potency [15] | Potency [16] | Potency [17] | Potency [18] | Potency [19] | Potency [20]

C=CC(=C)C
inactive: Potency [1] | Potency [2] | Potency [3] | max response [4] 8.63% | Potency [5] | Potency [6] | Potency [7] | Potency [8] | Potency [9] | Potency [10] | Potency [11] | Potency [12] | Potency [13] | Potency [14] | Potency [15] | Potency [16] | Potency [17] | Potency [18] | Potency [19] | Potency [20]

CCCCc1ccccc1
inactive: Potency [1] | Potency [2] | Potency [3] | max response [4] -16% | Potency [5] | Potency [6] | Potency [7] | Potency [8] | Potency [9] | Potency [10] | Potency [11] | Potency [12] | Potency [13] | Potency [14] | Potency [15] | Potency [16] | Potency [17] | Potency [18] | Potency [19] | Potency [20]

Cc1c([N+](=O)[O-])c(C)c([N+](=O)[O-])c(C(C)(C)C)c1[N+](=O)[O-]
inactive: Potency [1] | Potency [2] | Potency [3] | max response [4] -20% | Potency [5] | Potency [6] | Potency [7] | Potency [8] | Potency [9] | Potency [10] | Potency [11] | Potency [12] | Potency [13] | Potency [14] | Potency [15] | Potency [16] | Potency [17] | Potency [18] | Potency [19]

CSC(=O)c1c(C(F)F)nc(C(F)(F)F)c(C(=O)SC)c1CC(C)C
inactive: Potency [1] | Potency [2] | Potency [3] | max response [4] -19% | Potency [5] | Potency [6] | Potency [7] | Potency [8] | Potency [9] | Potency [10] | Potency [11] | Potency [12] | Potency [13] | Potency [15] | Potency [17] | Potency [18] | Potency [19] | Potency [20]
